{
  "source": "PubChem BioAssay (NCI)",
  "note": "“And” between values parts separate entries of the source, which are not always exact repeats. Identical values can stand only once. This is part of a sample that, as a whole, favours compounds with a hit. Of some 79,000 tested, about 15% had one in any assay. The source made the active and inactive calls. No stated cut-off is given here; in the data, active means growth inhibition above about 70%; inactive means the rest.",
  "data": [
    {"assay": "NCI Yeast Anticancer Drug Screen. Data for the bub3 strain (AID 167)", "conditions": "S. cerevisiae bub3 mutant strain, hits give high values; at 50.0 µM unless noted", "how_it_was_run": "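Steps: expose the mutant yeast strain to compound; grow alongside vehicle-treated cultures; measure growth; express inhibition against the vehicle cultures.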", "values": [
      {"smiles": "O=C(O)CCc1[nH]c(I)nc1I", "growth inhibition": "-7.45% (inactive)"},
      {"smiles": "CCCSc1ncnc2nc[nH]c12", "growth inhibition": "-13.7% (inactive)"},
      {"smiles": "Cc1ccc(-c2c(C#N)c(O)n(NS(=O)(=O)c3ccccc3)c(=O)c2C#N)cc1", "growth inhibition": "-14.3% (inactive)"},
      {"smiles": "Cc1nc2ncnc(N)c2[nH]1", "growth inhibition": "11.2% (inactive)"},
      {"smiles": "COC1C(O)C(n2ncc3c(SC)nc(SC)nc32)OC1C(O)CO", "note": "(stereo unspecified)", "growth inhibition": "-4% (inactive)"},
      {"smiles": "CC1=NN(C(=O)c2ccccc2O)C(=O)/C1=C/c1ccccc1O", "growth inhibition": "-39.5% (inactive)"}
    ]},
    {"assay": "NCI Yeast Anticancer Drug Screen. Data for the mlh1 rad18 strain (AID 175)", "conditions": "S. cerevisiae mlh1 rad18 strain growth inhibition, hits give high values; at 50.0 µM unless noted", "how_it_was_run": "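Steps: expose repair-defective yeast to compound; measure growth; express inhibition against vehicle-treated controls.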", "values": [
      {"smiles": "COc1ccc(-n2c(CCC(=O)O)nc3c2C(=O)c2ccccc2C3=O)cc1", "growth inhibition": "14.2% (inactive)"},
      {"smiles": "COc1ccc(C(=O)O)c(Cc2ccc3ccccc3c2)c1", "growth inhibition": "36% (inactive)"},
      {"smiles": "OCC(O)Cc1ccccc1", "note": "(stereo unspecified)", "growth inhibition": "5.05% (inactive)"},
      {"smiles": "CCCCCCCCCCCCCCCCCC(=O)CBr", "growth inhibition": "38.9% (inactive)"},
      {"smiles": "CC(=O)[C@@]1(O)CC[C@H]2[C@@H]3CC[C@@H]4C[C@H](O)CC[C@]4(C)[C@H]3[C@H](O)C[C@@]21C", "growth inhibition": "-7.85% (inactive)"},
      {"smiles": "CC1=C/C(O)CC(=O)Cc2nc(co2)C(=O)N2CCC=C2C(=O)OC(C(C)C)C(C)/C=C\\C(=O)NC/C=C\\1", "note": "(stereo unspecified)", "growth inhibition": "35.2% (inactive) and 2.2% (inactive)"},
      {"smiles": "O=c1oc2ccccc2c(O)c1Cc1ccccc1Cc1c(O)c2ccccc2oc1=O", "growth inhibition": "65% (inactive)"},
      {"smiles": "O=[N+]([O-])c1ccccc1/C=C/c1ccccn1", "growth inhibition": "21.1% (inactive)"},
      {"smiles": "COCS(=O)(=O)c1ccccc1", "growth inhibition": "0.15% (inactive)"},
      {"smiles": "COc1ccc(C(N2CCNCC2)N2CCNCC2)cc1", "growth inhibition": "48.3% (inactive)"},
      {"smiles": "N#CCCOc1ccc(N)cc1", "growth inhibition": "17.6% (inactive)"},
      {"smiles": "O=C1/C(=C\\C=C\\c2ccccc2)CCCC/C1=C\\C=C\\c1ccccc1", "growth inhibition": "8.35% (inactive)"},
      {"smiles": "CS/C(=N\\c1nccs1)NC(=O)c1cccc(Cl)c1", "growth inhibition": "10.8% (inactive)"},
      {"smiles": "Oc1c(CN2CCOCC2)ccc(CN2CCOCC2)c1O", "growth inhibition": "35.5% (inactive)"},
      {"smiles": "COc1ccc(NC(=O)c2ccc(OC)cc2)cc1", "growth inhibition": "-3.7% (inactive)"},
      {"smiles": "CS(=O)(=O)OCCN(CCOS(C)(=O)=O)c1ccc([N+](=O)[O-])cc1[N+](=O)[O-]", "growth inhibition": "13.6% (inactive)"},
      {"smiles": "O=C(OC(c1ccccc1)C(c1ccccc1)N1CCOCC1)c1ccc([N+](=O)[O-])cc1", "note": "(stereo unspecified)", "growth inhibition": "54.6% (inactive)"},
      {"smiles": "c1ccc(CN2CCOC2)cc1", "growth inhibition": "-35.6% (inactive)"},
      {"smiles": "COc1cc(N=C=S)ccc1NC(=O)c1cc(Br)cc(Br)c1O", "growth inhibition": "45% (inactive)"},
      {"smiles": "N#CCCCCCOCCOCCOCCOCCOCCCCCC#N", "growth inhibition": "18.6% (inactive)"},
      {"smiles": "N#C/C(=C/c1ccccc1)c1ccccc1", "growth inhibition": "24.1% (inactive)"},
      {"smiles": "CC(C)N(CC(C)(C)O)C(=O)c1ccccc1", "growth inhibition": "-8.4% (inactive)"},
      {"smiles": "CC(C)CNC(=O)c1ccccc1Cl", "growth inhibition": "-11.1% (inactive)"},
      {"smiles": "O=C(CSS(=O)(=O)O)Nc1ccccc1", "growth inhibition": "-8.05% (inactive)"},
      {"smiles": "Cc1ccc(Nc2cc(C(=O)O)c(Nc3ccc(C)cc3)cc2C(=O)O)cc1", "growth inhibition": "6.9% (inactive)"},
      {"smiles": "Cc1sc2ccccc2[n+]1CCC(=O)O", "growth inhibition": "-7.65% (inactive)"},
      {"smiles": "CC(C)c1ccc(C2NC(c3ccccc3)c3c(ccc4ccccc34)O2)cc1", "note": "(stereo unspecified)", "growth inhibition": "-1.65% (inactive)"},
      {"smiles": "C/C(CC(=O)Nc1cc(C)ccc1C)=N\\NC(=O)c1ccncc1", "growth inhibition": "1.15% (inactive)"},
      {"smiles": "O=S(=O)(N/N=C/c1cccc(Cl)c1Cl)c1ccccc1", "growth inhibition": "21.5% (inactive)"},
      {"smiles": "COc1cc(Cc2nccc3cc(OC)c(OC)cc23)c(C(C)=O)cc1OC", "growth inhibition": "22.4% (inactive)"},
      {"smiles": "CCOC(=O)c1c[nH]c2c(Cl)c(Cl)ccc2c1=O", "growth inhibition": "-6.95% (inactive)"},
      {"smiles": "COc1ccc(C(=O)Oc2ccccc2C(C)=O)cc1", "growth inhibition": "-12.8% (inactive)"},
      {"smiles": "O=Cc1cccc2ccc3cccc(C(=O)Cl)c3c12", "growth inhibition": "32.5% (inactive)"},
      {"smiles": "O=C(CCCn1ccnc1[N+](=O)[O-])NCCn1cnc([N+](=O)[O-])n1", "growth inhibition": "-16.1% (inactive)"},
      {"smiles": "O=C(O)CCc1[nH]c(I)nc1I", "growth inhibition": "29.5% (inactive)"},
      {"smiles": "CCCSc1ncnc2nc[nH]c12", "growth inhibition": "16.9% (inactive)"},
      {"smiles": "Cc1ccc(-c2c(C#N)c(O)n(NS(=O)(=O)c3ccccc3)c(=O)c2C#N)cc1", "growth inhibition": "-11.7% (inactive)"},
      {"smiles": "Cc1nc2ncnc(N)c2[nH]1", "growth inhibition": "-5.95% (inactive)"},
      {"smiles": "COC1C(O)C(n2ncc3c(SC)nc(SC)nc32)OC1C(O)CO", "note": "(stereo unspecified)", "growth inhibition": "14.4% (inactive)"},
      {"smiles": "CC1=NN(C(=O)c2ccccc2O)C(=O)/C1=C/c1ccccc1O", "growth inhibition": "-24.6% (inactive)"}
    ]}
  ]
}
